# Laboratory results published in PubChem BioAssay (NCATS).
# Inconclusive results are not listed. Where a call stands in place of a potency, no number is given. Active and inactive are the calls of the source. Calls come from the whole dose curve; as a rule, active = well fitted inhibition curve with a large enough effect; inconclusive = small, poorly fitted or top-dose-only effect; inactive = flat fitted curve, though single readings scatter.
# Biological target: Calcium and integrin-binding protein 1 (Homo sapiens) (UniProt Q99828)
# Sequence (Q99828 whole entry, looked up): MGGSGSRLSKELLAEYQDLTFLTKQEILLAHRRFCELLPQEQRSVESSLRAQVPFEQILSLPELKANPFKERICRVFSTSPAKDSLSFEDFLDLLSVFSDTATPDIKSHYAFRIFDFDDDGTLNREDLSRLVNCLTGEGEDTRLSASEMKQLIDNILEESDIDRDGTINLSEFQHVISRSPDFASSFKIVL
# Assay: Primary qHTS for Identification of Calcium Integrin Binding Protein 1 (CIB1) Competitor (AID 1508620);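 note: GST tagged CIB1 binding a fluorescein labelled alphaIIb integrin peptide tracer; top concentration of the series differs between compounds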
# Settings: CIB1-GST / FITC-alphaIIb peptide fluorescence polarization; series mostly up to 114 µM
# Summary of the method: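 Fluorescence polarization competition: CIB1-GST (1 uM final) preincubated with compound 15 min at room temperature, then FITC-labeled alphaIIb peptide (100 nM final) added for another 15 min. Polarization read at Ex 480/Em 540.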
row,SMILES,Potency
1,Cc1ccc(NS(=O)(=O)c2ccc3c(c2)CCCC(=O)N3)cc1C,inactive
2,Cc1ccc(-c2ccnn(CC(=O)N(C)C(C)c3ccco3)c2=O)cc1 (stereo not given),inactive
3,CC(=O)N1CCN(c2ccc(NCc3ccc(-c4ccc(Br)cc4)o3)cc2)CC1,inactive
4,O=C(OCC#CCSc1nnc(-c2cccc3ccccc23)o1)c1sccc1Cl,inactive
5,O=S(=O)(c1ccc2c(c1)OCCO2)N1CCN(S(=O)(=O)c2ccc3c(c2)OCCO3)CC1,inactive
6,NC(=O)C1CCN(c2nc(-c3ccc([N+](=O)[O-])cc3)cs2)CC1,inactive
7,Cc1ccc2nc3sc(C(=O)N4CCOCC4)cc3cc2c1,inactive
8,COc1ccc(OCc2nnc3n2N=C(c2ccccc2)CS3)cc1,inactive
9,O=C1NS(=O)(=O)c2cscc21,inactive
10,Cn1c2cc(B(O)O)sc2c2cnn(Cc3c(F)cccc3F)c(=O)c21,inactive
11,COc1ccc(C2=Nn3c(nnc3-c3ccccc3C(F)(F)F)SC2)cc1OC1CCOC1 (stereo not given),inactive
12,c1nc(NCC2CCCOC2)c2cc(-c3ccc4c(c3)OCO4)ccc2n1 (stereo not given),inactive
13,Cc1ccc(OC2=NS(=O)(=O)c3ccccc32)cc1,inactive
14,COc1cc(O)c(C(CC(=O)N2CCCC(C)C2)c2ccc(OC)c(OC)c2)c(OC)c1 (stereo not given),inactive
15,CCN(CC)c1ccc(NC(=O)Nc2ccc(C(C)=O)cc2)cc1,inactive
16,CCSC1=NS(=O)(=O)c2ccccc21,inactive
17,O=C(Cn1cc(CN(Cc2ccccc2)Cc2ccccc2)nn1)Nc1cc(C(F)(F)F)ccc1Cl,inactive
18,COc1cccc(-c2ccc3ncnc(NCc4cccc(F)c4)c3c2)c1,inactive
19,CC(=O)Nc1sc2c(c1C(=O)O)CCNC2,inactive
20,CN(C)c1cccc(-c2nc(N3CCC(C(N)=O)CC3)ncc2F)c1,inactive

row,SMILES,Potency
1,O=C1c2ccccc2C(=O)N1Cc1ccccc1,inactive
2,Cc1cc(-c2nnc3n2CCCCC3)c(C)n1-c1ccccn1,inactive
3,O=C(c1ccccc1)N1CCN(c2nc(-c3ccc(Br)cc3)cs2)CC1,inactive
4,O=C(/C=C/c1ccc(OC(F)(F)F)cc1)Nc1cccc([S+](=O)([O-])Nc2ccccc2F)c1,inactive
5,COc1cc(-c2nc(Nc3ccc(F)c(F)c3)c3ccccc3n2)cc(OC)n1,inactive
6,O=S1(=O)N=C(Oc2cccc(C(F)(F)F)c2)c2ccccc21,inactive
7,S=C(Nc1ccc(Cl)c(Cl)c1)Nc1nnc(-c2ccncc2)s1,inactive
8,COc1cccc(C2c3c(ncn(-c4ccccn4)c3=N)Oc3ccc4ccccc4c32)c1 (stereo not given),inactive
9,O=C1CCCC2=C1C1(CCSC1)N=C(Nc1nc3ccccc3o1)N2 (stereo not given),inactive
10,CC(C)(C)Nc1nc(C#N)nc(Nc2ccccc2)n1,inactive
11,Cc1cc(NS(=O)(=O)c2ccc(NC(=O)C(C)(C)c3ccc(Cl)c(Cl)c3)cc2)no1,inactive
12,CC(C)c1ccccc1-c1nc(NCc2ccc(-c3cccnc3)cc2)c2ccccc2n1,inactive
13,Cc1ccc(NS(=O)(=O)c2ccc3c(c2)CCN(C(=O)C(F)(F)F)C3)cc1C,inactive
14,CC(=O)Nc1sc2c(c1-c1ccccc1F)CCNC2,inactive
15,O=C1CCc2cc(S(=O)(=O)Nc3ccccn3)ccc2N1,inactive
16,CCN(Cc1sccc1C)c1ncnc2ccc(-c3ccc4c(c3)OCO4)cc12,inactive
17,COc1cc(OC)c2c(c1)OC(=O)CC2c1ccc2c(c1)OCO2 (stereo not given),inactive
18,Cc1ccc(OCCn2c(CCNC(=O)c3cccc(NC(=O)OC(C)(C)C)c3)nc3ccccc32)cc1,inactive
19,Cc1cccc(C(=O)NC2CCN(C#N)CC2)c1,inactive
20,O=C(Nc1ccc(-c2ccccc2)nc1)c1cccs1,inactive
